Measurements as given in the supplement of paper PMC13380429.

System: Vero E6 infected with SARS-CoV-2
Experiment: inhibition of SARS-CoV-2 cytopathic effect; higher = more antiviral protection, active = above 15
Details: 48 h

Measured: inhibition of SARS-CoV-2 cytopathic effect

Cc1ccc(NC2=CC(=O)c3sc(C)nc3C2=O)cc1 [ryuvidine]
inactive: 1 nM 1.42% | 8.33 nM 4.18% | 100 nM 4.56% | 833.33 nM 6.56% | 10000 nM -20.4%

CCCN(CCC)C1Cc2cc(OC)c(OC)cc2C1
inactive: 1 nM -0.72% | 8.33 nM -0.86% | 100 nM -2.03% | 833.33 nM 0.79% | 10000 nM -2.36%

Cc1nn(C)c2c1C(c1cccc(Cl)c1)=NCCN2 [zometapine]
inactive: 1 nM -1.8% | 8.33 nM -1.16% | 100 nM 1.14% | 833.33 nM -0.92% | 10000 nM -4.7%

NCCCC(O)(P(=O)(O)O)P(=O)(O)O [alendronate]
inactive: 1 nM -2.08% | 8.33 nM -1.44% | 100 nM 0.15% | 833.33 nM -0.56% | 10000 nM -0.44%

NC(=O)c1cccc(N)c1 [3-amino-benzamide]
inactive: 1 nM -2.7% | 8.33 nM -0.97% | 100 nM -0.7% | 833.33 nM -1.13% | 10000 nM 0.61%

O=S(=O)(O)CCS [mesna]
inactive: 1 nM 2.64% | 8.33 nM 4.29% | 100 nM 1.16% | 833.33 nM 5.57% | 10000 nM 0.95%

CS(=O)(=O)c1ccc([C@@H](CC2CCCC2)C(=O)Nc2nccs2)cc1
inactive: 1 nM -0.6% | 8.33 nM -1.12% | 100 nM 1.31% | 833.33 nM 1.71% | 10000 nM 1.96%

CCOc1ccc(-c2ccc(Cn3c(CC(C)(C)C(=O)O)c(SC(C)(C)C)c4cc(OCc5ccc(C)cn5)ccc43)cc2)cn1
inactive: 1 nM 1.07% | 8.33 nM 0.1% | 100 nM -0.84% | 833.33 nM -0.16% | 10000 nM -0.78%
